Where “and” joins values, the source holds several entries; their conditions need not be identical. Equal entries are not always repeated. This is part of a sample that, as a whole, favours compounds with a hit. Of some 83,000 tested, about 20% had one in any assay.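 96-well plates, one dose, 48 hours. Percent growth reported; active if below 10.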 Calls of active or inactive are those of the source.
Assays:
Assay in all cases: NCI-60 one-dose screen, 48 h (100 = growth as untreated, 0 = no growth, -100 = all killed)
Details in all cases: 10 µM unless noted
[1] = test system: HCT-15 colon
[2] = test system: HT29 colon
[3] = test system: SNB-75 CNS
[4] = test system: SNB-19 CNS
[5] = test system: PC-3 prostate
[6] = test system: SK-MEL-5 melanoma
[7] = test system: UACC-62 melanoma
[8] = test system: LOX IMVI melanoma
[9] = test system: SK-MEL-28 melanoma
[10] = test system: SK-MEL-2 melanoma
[11] = test system: EKVX NSCLC
[12] = test system: SN12C renal
[13] = test system: UO-31 renal
[14] = test system: ACHN renal
[15] = test system: CAKI-1 renal
[16] = test system: A498 renal
[17] = test system: CCRF-CEM leukemia
[18] = test system: MOLT-4 leukemia
[19] = test system: U251 CNS
[20] = test system: TK-10 renal

Row | SMILES | growth [1] | growth [2] | growth [3] | growth [4] | growth [5] | growth [6] | growth [7] | growth [8] | growth [9] | growth [10] | growth [11] | growth [12] | growth [13] | growth [14] | growth [15] | growth [16] | growth [17] | growth [18] | growth [19] | growth [20]
1 | Cc1cccc(/C=C\C(=O)c2ccccc2)c1 | 89% (inactive) and 101% (inactive) | 91.9% (inactive) and 98.7% (inactive) | 90.5% (inactive) and 112% (inactive) | 86.7% (inactive) and 103% (inactive) | 86.3% (inactive) and 82.7% (inactive) | 106% (inactive) and 95% (inactive) | 90.2% (inactive) and 105% (inactive) | 85.3% (inactive) and 93.5% (inactive) | 110% (inactive) and 120% (inactive) | 100% (inactive) and 103% (inactive) | 97.8% (inactive) and 101% (inactive) | 89.7% (inactive) and 102% (inactive) | 67.3% (inactive) and 82.2% (inactive) | 124% (inactive) and 110% (inactive) | 92.8% (inactive) and 95.1% (inactive) | 95.2% (inactive) and 68.2% (inactive) | 78.9% (inactive) and 64.5% (inactive) | 91.5% (inactive) and 49.1% (inactive) | – | –
2 | O=C(/C=C/c1ccccn1)c1ccccc1O | 39.4% (inactive) and 62% (inactive) | 37.7% (inactive) and 29% (inactive) | – | 77.3% (inactive) and 81.6% (inactive) | 82.8% (inactive) | 75.2% (inactive) and 88.1% (inactive) | 77.5% (inactive) and 81.6% (inactive) | 20.4% (inactive) and 21.7% (inactive) | 77.6% (inactive) and 92.6% (inactive) | 104% (inactive) and 100% (inactive) | 76% (inactive) and 88.1% (inactive) | 63.7% (inactive) and 88.1% (inactive) | -17.5% (active) and 74.7% (inactive) | 65.3% (inactive) and 74.2% (inactive) | 34.8% (inactive) and 40% (inactive) | 110% (inactive) | – | 41.5% (inactive) | 38.3% (inactive) and 68.4% (inactive) | 84.4% (inactive) and 55.3% (inactive)
3 | CO/N=C/C=C\C(=O)N/C=C/C[C@H]1/C=C/[C@H](O)/C=C\C=C\c2cccc(O)c2C(=O)O1 | 11.9% (inactive) and 16.7% (inactive) | 9.82% (active) and 7.92% (active) | 25.2% (inactive) and -14.6% (active) | 68.3% (inactive) and 56.7% (inactive) | 37.5% (inactive) and 25.3% (inactive) | -70.6% (active) and -68.6% (active) | -1.1% (active) and -43.6% (active) | -45.7% (active) and -73.7% (active) | 32.1% (inactive) | 5.72% (active) and -20.7% (active) | 35.1% (inactive) and 47.9% (inactive) | 48.5% (inactive) and 40.9% (inactive) | 14.2% (inactive) and -7.71% (active) | 31.1% (inactive) and 22.4% (inactive) | 9.88% (active) and 2.94% (active) | 44.1% (inactive) and 10.3% (inactive) | 33% (inactive) and 32.7% (inactive) | 27.7% (inactive) and 14.6% (inactive) | – | 53.9% (inactive) and 52% (inactive)
4 | Cc1nn(-c2ccccc2)nc1C(=O)Nc1ccccc1C(=O)NCC1CC1 | 87.5% (inactive) and 71.2% (inactive) | 99.6% (inactive) and 72.6% (inactive) | 121% (inactive) and 4.66% (active) | 122% (inactive) and 54.3% (inactive) | 85.2% (inactive) and 78.2% (inactive) | 95.7% (inactive) and 93.5% (inactive) | 86.4% (inactive) and 88.3% (inactive) | 86.9% (inactive) | 104% (inactive) and 95.8% (inactive) | 117% (inactive) and 103% (inactive) | 79.4% (inactive) | 89.2% (inactive) and 45.2% (inactive) | 95.5% (inactive) and 57.1% (inactive) | 91.8% (inactive) and 19.9% (inactive) | 97.6% (inactive) and 37.7% (inactive) | 107% (inactive) and 92.8% (inactive) | 86.8% (inactive) | 103% (inactive) and 75.6% (inactive) | – | 83.5% (inactive)
5 | CN(C)CCC(=O)c1ccc(Cl)cc1 | 111% (inactive) and 116% (inactive) | 106% (inactive) and 100% (inactive) | – | 95% (inactive) and 109% (inactive) | 92.5% (inactive) and 103% (inactive) | 103% (inactive) and 112% (inactive) | 98.5% (inactive) and 101% (inactive) | 113% (inactive) and 92.2% (inactive) | 107% (inactive) and 115% (inactive) | 115% (inactive) and 118% (inactive) | 115% (inactive) and 124% (inactive) | 97.9% (inactive) and 102% (inactive) | 87.3% (inactive) and 95.4% (inactive) | 114% (inactive) and 105% (inactive) | 102% (inactive) and 106% (inactive) | 121% (inactive) and 114% (inactive) | 93.2% (inactive) and 73.9% (inactive) | 94.7% (inactive) and 93.5% (inactive) | 113% (inactive) and 111% (inactive) | 105% (inactive) and 119% (inactive)
6 | O=C(O)C1(C(=O)O)CCC1.[NH2-].[NH2-].[Pt+2] | 102% (inactive) and 103% (inactive) | 106% (inactive) and 89.3% (inactive) | – | 94.6% (inactive) and 99.2% (inactive) | 93.6% (inactive) and 78.5% (inactive) | 101% (inactive) and 94.1% (inactive) | 96.1% (inactive) and 95.3% (inactive) | 95.9% (inactive) and 87.9% (inactive) | 112% (inactive) | 97.8% (inactive) and 104% (inactive) | 97.1% (inactive) and 106% (inactive) | 102% (inactive) and 103% (inactive) | 75.6% (inactive) and 103% (inactive) | 96.4% (inactive) and 103% (inactive) | 88% (inactive) and 81.1% (inactive) | 111% (inactive) and 98.4% (inactive) | 90.8% (inactive) | 113% (inactive) and 67% (inactive) | 102% (inactive) and 94.1% (inactive) | 111% (inactive) and 104% (inactive)
7 | O=C(/C=C\c1ccnc2ccccc12)c1ccc([N+](=O)[O-])cc1 | 87.9% (inactive) and 69.7% (inactive) | 70.3% (inactive) and 3.25% (active) | 110% (inactive) and 86.5% (inactive) | 90% (inactive) and 86.4% (inactive) | 93.8% (inactive) and 74.7% (inactive) | 67.4% (inactive) and 53.8% (inactive) | – | 52.1% (inactive) and 9.87% (active) | 104% (inactive) and 92.1% (inactive) | 83.4% (inactive) and 93.8% (inactive) | 75.3% (inactive) | 96.9% (inactive) and 86.2% (inactive) | 61.6% (inactive) and 49.7% (inactive) | 75.2% (inactive) and 70.6% (inactive) | 89.8% (inactive) and 70.3% (inactive) | 109% (inactive) and 55.2% (inactive) | 67.9% (inactive) and 28.6% (inactive) | 63.1% (inactive) and 49.3% (inactive) | – | 81.3% (inactive) and 86.9% (inactive)
8 | COc1ccc(-c2ncnc3c2ncn3C/C=C/CCl)cc1 | 61% (inactive) and 81.2% (inactive) | 84.6% (inactive) and 84.3% (inactive) | 128% (inactive) and 105% (inactive) | 87.8% (inactive) and 78.5% (inactive) | 83.8% (inactive) and 87% (inactive) | 85.7% (inactive) and 82.4% (inactive) | 76.6% (inactive) and 74% (inactive) | 54.2% (inactive) and 70.1% (inactive) | 98.4% (inactive) and 98.9% (inactive) | 68.6% (inactive) and 59.2% (inactive) | 108% (inactive) and 106% (inactive) | – | 60.3% (inactive) and 85.8% (inactive) | 59.4% (inactive) and 79.3% (inactive) | 70.8% (inactive) and 90.8% (inactive) | 68.4% (inactive) and 85.6% (inactive) | 63.2% (inactive) and 56.7% (inactive) | – | – | 86.3% (inactive) and 95.3% (inactive)

Source: PubChem BioAssay (NCI)
